Rows were chosen to be rich in hits. Some 2.4% of all compounds tested hit in one or more screens of this group.
Cruzain inh noDet: blocks cruzain activity in detergent-free assay | P25779 | 200,000 compounds, 2.3% hits | purified cruzain, Z-FR-AMC fluorescence, no detergent | Potency, µM, without a hit: max response, negative = inhibition, most hits filed as inhibitors;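 also: plate controls were enzyme without inhibitor for no effect and buffer without enzyme for full effect; nearly all actives have a fitted effect of over 40% in size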
Target sequence (P25779 123-467 limits assumed): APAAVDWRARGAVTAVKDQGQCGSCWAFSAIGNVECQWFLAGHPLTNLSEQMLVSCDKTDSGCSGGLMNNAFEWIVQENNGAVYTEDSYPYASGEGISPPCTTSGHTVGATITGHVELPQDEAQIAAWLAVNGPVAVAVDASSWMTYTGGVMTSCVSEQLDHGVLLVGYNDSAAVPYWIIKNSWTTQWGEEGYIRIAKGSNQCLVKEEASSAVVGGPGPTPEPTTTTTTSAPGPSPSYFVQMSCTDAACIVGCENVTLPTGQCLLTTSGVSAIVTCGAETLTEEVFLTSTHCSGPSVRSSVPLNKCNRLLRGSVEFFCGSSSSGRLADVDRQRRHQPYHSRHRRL
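Purified cruzain at 1.5 nM, pre-incubated 15 min with compound at room temperature in 100 mM sodium acetate pH 5.5, 5 mM DTT, 0.00005% Triton X-100. Reaction started with 2 uM Z-FR-AMC; AMC fluorescence increase over 60 s gives rate.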
Cruzain Triton: blocks cruzain activity in presence of Triton detergent. purified cruzain, Z-FR-AMC fluorescence, 0.01% Triton. 200,000 compounds, 0.43% hits. Potency, µM, inactives show max response, negative = inhibition, most hits filed as inhibitors. AID 1478. P25779;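 also: plate controls were neutral wells for no effect and buffer without enzyme for full effect; nearly all actives have a fitted effect of over 40% in size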
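Z-FR-AMC hydrolysis (2 uM substrate) by cruzain (1.5 nM) monitored kinetically at ex 360/em 450 nm after 15 min room-temperature compound exposure; 0.01% Triton X-100, pH 5.5, 5 mM DTT.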
Active calls of the source: *; ? = inconclusive. Calls follow the shape of the dose curve; as a rule, active = well fitted curve in the direction sought with a large enough effect; inconclusive = small, poorly fitted or top-dose-only effect, or another doubt; inactive = no such curve, though single readings can be large; an effect the other way counts as inactive or inconclusive. Potency is read from the fitted curve at half-maximal effect.

SMILES	Cruzain inh noDet	Cruzain Triton
CC1=C(c2ccc(C)c(C)c2)S(=O)(=O)N=C1N1CCC(C(=O)N2CCC(C(N)=O)CC2)CC1	?	-3%
Cc1ccc2nc(/C(C#N)=C/c3ccc(-c4cccc([N+](=O)[O-])c4)o3)[nH]c2c1	?	-19%
CC(/C=N/NC(=O)Cc1cccs1)=C\c1ccccc1	-9%	-5%
COCC(=O)N1CCC[C@@]2(CCN(c3ccccn3)C2)C1	3%	-3%
O=C(c1ccc2c(c1)N(Cc1cccc(Cl)c1)C(=O)c1ccccc1S2(=O)=O)N1CCc2ccccc21	20µM*	-3%
O=C1OC(c2ccco2)=N/C1=C\c1ccc(-c2cccc(C(F)(F)F)c2)o1	13µM*	-11%
O=C(Nc1nnc(SCc2cccc3ccccc23)s1)C1COc2ccccc2O1 (stereo not drawn)	25µM*	-3%
CCS(=O)(=O)N1Cc2ccccc2CC1C(=O)Nc1nc2c(C)cccc2s1 (stereo not drawn)	25µM*	-12%
O=C(COC(=O)CNC(=O)c1ccc(Cl)cc1)Nc1ccc2c(c1)OCCO2	10µM*	14µM*
COc1cccc(Nc2sc(C(=O)c3ccc(F)cc3)c(N)c2C(=O)NCc2ccc(Cl)cc2)c1	-16%	-3%
Cc1cc(NS(=O)(=O)c2cn(C)c(C)n2)ccc1Br	0%	-1%
Cc1ccc(S(=O)(=O)c2cnc(SCC(=O)Nc3cccc(Cl)c3)nc2N)cc1C	-10%	0%
CSc1ccc(CCNS(=O)(=O)c2cc(-c3cc(C)no3)ccc2C)cc1	-6%	-4%
CCOc1ccccc1Nc1nc(-c2sc(NC(=O)c3ccccc3)nc2C)cs1	13µM*	-4%
Cc1cc(C)nc(N/N=C/c2ccccc2)n1	-3%	-6%
COc1ccc(Oc2ncc3nc(C)c(=O)n(Cc4cccs4)c3n2)cc1	13%	-6%
CCC(C)c1ccccc1NC(=O)COC(=O)c1ccc(N2CCCC2)c([N+](=O)[O-])c1 (stereo not drawn)	-3%	0%
Cc1cccc(Cn2c(COc3ccc(Cl)cc3)nc3ccccc32)c1	-13%	-6%
Cc1ccc(CCNC(=O)c2c(C)oc3ncnc(N4CCOCC4)c23)cc1	14%	-2%
Oc1c(Br)cc(Br)cc1CN1CCN(Cc2ccccc2)CC1	2%	-2%
COc1ccc(C(=O)Nc2ccc3nc(SCC(=O)N4CCCC4)sc3c2)cc1	-1%	-5%
CC(C)c1ccc(NC(=O)CN2C(=O)CSc3ccc(S(=O)(=O)N4CCCC4)cc32)cc1	-1%	-6%
CC#C[C@]1(O)CC[C@H]2C3CCC4=CC(=O)CCC4=C3[C@@H](c3ccc(N(C)C)cc3)C[C@@]21C (stereo partly drawn)	?	-6%
COC(=O)c1cccc(C23CC4(C2)[C@H](CN(Cc2cccnc2)[C@@H]4c2ccccc2)C3c2ccc(Cl)nc2)c1 (stereo partly drawn)	-1%	0%
COC(=O)N[C@@H](/C=C/c1ccccc1)[C@@H](C)[N+](=O)[O-]	5%	4%
SMILES	Cruzain inh noDet	Cruzain Triton
CCOC(=O)C1CCCN(C(=O)c2ccc([N+](=O)[O-])c(C)c2)C1 (stereo not drawn)	4%	-1%
CC(C)(C)c1ccc(C(=O)NC(=S)Nc2sc3c(c2C#N)CCC3)cc1	10µM*	-4%
COc1ccc(S(=O)(=O)NCCS(=O)(=O)N2CCN(c3ccccc3)CC2)cc1C	2%	-1%
Cn1c(C(=O)N2CCN(c3nc4ccccc4s3)CC2)cc2sccc21	-22%	-16%
CCc1ccc(OCCCSc2nc(-c3ccc(C(C)(C)C)cc3)nc3cc(=O)[nH]n23)cc1	6.3µM*	-6%
Cc1cccc2c1N(C(=O)CN1C(=O)c3ccccc3C1=O)C(C)(C)c1ssc(=S)c1-2	13µM*	-1%
CCOC(=O)NC(=O)CSc1nc(C)cc(C(F)(F)F)c1C#N	0%	-3%
CCOc1ccc(NC(=O)CC2C(=O)N(c3cccc(C)c3)C(=O)N2Cc2cccs2)cc1 (stereo not drawn)	-1%	-5%
Nc1c(C(=O)NC2CCCC2)sc2nc(-c3cccs3)ccc12	25µM*	-4%
COc1ccc(-c2cn3cccnc3n2)cc1F	20µM*	-22%
CCc1cccc(C)c1NC(=O)c1ccc2c(c1)CCN2S(=O)(=O)c1ccc(Cl)cc1	?	-2%
O=C1/C(=C\c2ccccn2)SC(=S)N1Nc1ncc(C(F)(F)F)cc1Cl	6%	13µM*
COc1ccc(/C=N/Nc2nnc(-c3ncc[nH]3)c3ccccc23)cc1	2%	-6%
Cc1sc(NC(=O)Cc2ccc3c(c2)OCO3)nc1-c1ccc2c(c1)CCN2C(=O)c1cccc(F)c1	7.9µM*	-1%
O=C(Nc1cccc(C(=O)N2CCN(c3ccccc3)CC2)c1)c1nsc2ccccc12	?	0%
COC(=O)c1ccc(NC(=O)CSc2ncc3c(n2)-c2cc(Cl)ccc2N(Cc2ccccc2)S3(=O)=O)cc1	-4%	2%
CCc1cccc(NC(=O)C(Cc2ccccc2)n2cccc2)c1 (stereo not drawn)	3%	-7%
CC(C)CCNC(=O)C(=O)Nc1c2c(nn1-c1ccc(Cl)cc1)CSC2	?	0%
COC(=O)c1c(NC(=O)/C=C/C(=O)O)sc(Cc2ccccc2)c1C	13%	-10%
O=C(Nc1ccc(Cl)cc1)C1CCC(CNS(=O)(=O)c2ccc(Br)s2)CC1 (stereo not drawn)	25µM*	-2%
Cc1ccccc1NC(=O)Cn1cnc2c1c(=O)n(C)c(=O)n2C	14%	5%
Cc1cc2oc(=O)cc(-c3ccccc3)c2c(C)c1-c1ccc(C(F)(F)F)cc1	?	-8%
COc1ccc(C2c3[nH]c4ccc(OC)cc4c3CCN2C(=O)Nc2ccccc2)cc1 (stereo not drawn)	25µM*	-6%
O=C(NCCCc1nc2ccccc2n1Cc1ccccc1Cl)C1CCCCC1	-8%	-6%
C=CCN(CC=C)S(=O)(=O)c1ccc(NC(=S)NC(=O)c2ccc(-c3ccccc3)cc2)cc1	-8%	1%
SMILES	Cruzain inh noDet	Cruzain Triton
CCCS(=O)(=O)N1CCC(N2CCN(Cc3ccc(F)cc3)C(=O)C2=O)CC1	-2%	2%
COc1cc2c(cc1NC(=O)COc1ccccc1OC)oc1ccccc12	-21%	9%
CCCCOC(=O)c1ccc(NC(=O)/C(C#N)=C/c2ccc(-c3ccccc3)o2)cc1	25µM*	-4%
COc1ccccc1NC(=O)CN1C(=O)C2(SCC(=O)N2c2ccc(C)c(C)c2)c2ccccc21 (stereo not drawn)	-21%	-2%
CC(=O)N1CCN(c2ccc(NC(=O)c3ccc(N4CCCC4)c([N+](=O)[O-])c3)cc2Cl)CC1	13%	1%
Cc1cccc(-c2nnc3n2N=C(c2ccc(Br)cc2)CS3)c1	-3%	3%
COC(=O)CN(C#N)c1nc(NC(C)C)nc(OC)n1	20µM*	22µM*
COc1ccccc1CNC(=O)c1cc2cc3ccc(Cl)cc3nc2o1	0%	0%
Cc1cccc(NC(=O)c2nc[nH]c2C(=O)Nc2ccccc2[N+](=O)[O-])c1	10µM*	-1%
Cc1ccc(-c2ccc(C(=O)NCc3ccc(Cl)cc3)o2)c2ccccc12	25µM*	?
Oc1c(C=C2N=c3ccccc3=N2)sc(=S)n1C1CCCC1	20µM*	-5%
CCOC(=O)c1c(S(=O)(=O)N2CCN(c3ccccc3OC)CC2)c(C)n(C)c1C	10%	-2%
Cc1nn(-c2ccc3nnc(C)n3n2)c(C)c1CCC(=O)Nc1ccc(OC(F)(F)F)cc1	-7%	-1%
COC(=O)c1ccc(CSc2nc3c([nH]c4ccccc43)c(=O)n2-c2cccc(OC)c2)o1	25µM*	-3%
